Results on 92 compounds are retold here after PubChem BioAssay AID504692 (The Scripps Research Institute Molecular Screening Center, 2011).

SMILES strings stand for the structures. The campaign covered roughly 340,000 compounds. About 2,000 (0.59%) were called active. Shown is part of a subset that was picked to be rich in actives. Unmarked numbers belong to inactive results. Cut-off read from the data, not from the text of the source: active = activation mostly above about 9.5% (no sharp cut-off); inactive = mostly below about 7.6%.

Chain of 5-hydroxytryptamine receptor 5A (Homo sapiens) (P47898 whole entry, looked up): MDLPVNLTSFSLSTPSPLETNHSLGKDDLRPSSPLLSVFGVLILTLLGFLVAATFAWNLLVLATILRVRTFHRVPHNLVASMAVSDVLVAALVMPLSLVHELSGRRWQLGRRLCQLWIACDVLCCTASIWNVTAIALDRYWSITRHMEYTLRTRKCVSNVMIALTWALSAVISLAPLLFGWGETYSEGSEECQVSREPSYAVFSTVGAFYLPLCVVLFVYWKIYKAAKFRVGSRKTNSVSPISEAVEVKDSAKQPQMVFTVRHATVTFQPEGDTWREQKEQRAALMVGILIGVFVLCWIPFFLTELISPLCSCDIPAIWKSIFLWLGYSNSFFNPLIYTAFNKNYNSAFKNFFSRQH

The assay has as its target 5-hydroxytryptamine receptor 5A (Homo sapiens) (UniProt P47898). Put plainly: activation of human 5-HT5A receptor – cell-based, luminescence, full-deck HTS, counter-screen for OPRM1-OPRD1 heterodimer agonist project, primary screen (AID 504692).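 Note: 0% = cells with vehicle only and 100% = reference agonist.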 The conditions noted are these: HTR5A agonist assay, at 9.3 µM, active compounds read high. Background: A counterscreen serves to expose hits that act by an unwanted route or on another target.
Regarding `Cc1ccc(CN2CCN(Cc3ccc(OCCO)cc3)CC2CCO)o1` (configuration not stated), the activation is 15% (active).

As to `Cc1ccc2nc(SC(C)C(=O)NCc3ccco3)[nH]c2c1` (configuration not stated), the activation was -4.41%.

On to `CCOC(=O)CC1=CC(=O)Nc2ccccc2N1`, for which the activation was 6.62%.

As for `Cn1cc([N+](=O)[O-])c(C(=O)Nc2ccc3c(c2)OCCO3)n1`, the activation was -1.8%.

Take `O=C(CSc1ccccc1)Nc1cccc(S(=O)(=O)N2CCCCC2)c1`: the activation is -8.72%.

`Cc1ccc(C(=O)N/C(=C/c2ccco2)C(=O)NCCc2c[nH]c3ccccc23)cc1C`: the activation is 20.3% (active).

Turning to `CC(C)CC(=O)N/C(N)=N/c1nc2ccccc2s1`, the activation was 22% (active).

Take `O=C(NCCCO)c1cc2c([nH]c3ccccc32)c(-c2ccc(F)cc2)n1`: the activation is 1.16%.

Consider `O=C(COc1ccc(Cl)cc1[N+](=O)[O-])N1CCCCC1`, for which the activation is -1.55%.

In the case of `CCCNC(=S)NC1CC2CCCC(C1)N2CC(C)C` (configuration not stated), the activation was 4.6%.

With `CC1CCC2CCCCC2N1C(=O)c1cc([N+](=O)[O-])cc([N+](=O)[O-])c1` (configuration not stated), the activation is 4.16%.

`COC(=O)COc1ccc2c(c1C)O/C(=C\c1ccco1)C2=O`: the activation was -6.31%.

In the case of `COCCCN1C(=O)c2ccc(C(=O)Nc3ccc(OC)cc3OC)cc2C1=O`, the activation is -0.44%.

Turning to `O=C(c1ccc(OC2CCN(C(=O)c3cccnc3)CC2)cc1)N1CCCCCC1`, the activation was 2.41%.

For the compound `CCC1(C)NC(=O)N(CC(=O)N2CCN(c3cccc(Cl)c3)CC2)C1=O` (configuration not stated), the activation is 0.94%.

In the case of `Cc1cnc(C(=O)N2CCCC(N3CCN(c4ccccc4F)CC3)C2)cn1` (configuration not stated), the activation is 5.27%.

In the case of `Fc1ccccc1-c1cc2cc3c(cc2cn1)OCO3`, the activation is 7.94%.

As to `O=C(COc1ccccc1)N1CCN=C1SCc1cccc(F)c1`, the activation was 8.07%.

`CC(C)OC(=O)c1c(NC(=O)c2ccco2)sc2c1CCCC2`: the activation was 14.5% (active).

As for `Cc1ccccc1OCC(=O)Nc1nnc(S(=O)(=O)N2CCCC2)s1`, the activation was 4.03%.

On to `CC1=C(C)CC2C(=O)N(c3cccc4ccccc34)C(=O)C2C1` (configuration not stated), for which the activation is 1.96%.

Turning to `O=C(C1CCC(=O)N(C2CC2)C1)N1CCN(c2ccc(Cl)cc2)CC1` (configuration not stated), the activation is 0.66%.

`CCOC(=O)c1c(/N=C/c2cc(C)ccc2O)sc2c1CCC2`: the activation is 3.38%.

Consider `CC[C@]12c3[nH]c4ccc(Cl)cc4c3CCN1C(=O)[C@@H](CC(=O)NCCCOC)C[C@@H]2C(=O)N1CCN(C(=O)c2ccco2)CC1`, for which the activation is -0.61%.

For the compound `CC(=O)Nc1ccc(S(=O)(=O)N2CCn3cccc3C2C)cc1` (configuration not stated), the activation was -2.82%.

Take `CC1CCCCN1CCCNc1ccc(C(CC(N)=O)NC(=O)c2ccccc2)cc1[N+](=O)[O-]` (configuration not stated): the activation was -1.92%.

For the compound `CCc1ccc(OCC(=O)OC(C)C(=O)NC2CC2)cc1` (configuration not stated), the activation is 1.16%.

`Cc1ccc2[nH]cc(CCCN3C(=O)c4ccccc4C3=O)c2c1`: the activation was -1.1%.

Consider `COCCCn1c(-c2cccs2)nc2nc3ccccc3nc21`, for which the activation was -0.51%.

For `COc1cccc(OCC(O)CNC(=O)c2oc3c(C)c(C)ccc3c2C)c1` (configuration not stated), the activation is 0.14%.

For the compound `COc1ccc(S(=O)(=O)N2CCC(C(=O)NCCC(=O)NCc3cccc(OC)c3)CC2)cc1`, the activation was -0.19%.

With `CC(C)Oc1ccc(C(=O)NCC(=O)Nc2ccc3c(c2)CCC3)cc1`, the activation was -1.62%.

Turning to `CNC(=S)N/N=C/c1ccc(OCc2ccccc2)c(Br)c1`, the activation was 14.9% (active).

Consider `O=C(OCc1ccc([N+](=O)[O-])cc1)C1CC(=O)N(Cc2ccccc2Cl)C1` (configuration not stated), for which the activation was -0.92%.

`O=C(NC1CC2CCCC(C1)N2C(=O)N1CCCCC1)C1CCCCC1` (configuration not stated): the activation is 2.7%.

On to `O=C(COc1ccccc1Cl)Nn1cnnc1`, for which the activation was 0.57%.

For the compound `CCOc1ccc(CNC(=O)C2CCCN(c3nnc(C)c4c(C)n(-c5ccccc5)nc34)C2)cc1` (configuration not stated), the activation was 7.35%.

On to `Cc1cccc(N2CCN(C(=O)CCS(=O)(=O)c3ccc4c(c3)NC(=O)C(C)S4)CC2)c1C` (configuration not stated), for which the activation is 2.41%.

As for `CCOc1cc(N2CCOCC2)c(OCC)cc1NC(=O)c1cc(C)nc2ccccc12`, the activation was 14.2% (active).

With `COc1ccc(C(=O)NC(C)CCc2ccccc2)c(OC)c1` (configuration not stated), the activation was 3.2%.

On to `Cc1nn(CC(=O)Nc2ccc3c(c2)OCO3)c(C)c1[N+](=O)[O-]`, for which the activation is 6.4%.

On to `O=C(CSc1nnc(-c2ccc([N+](=O)[O-])cc2)o1)Nc1ccccn1`, for which the activation is 0.96%.

Regarding `CN(Cc1ccco1)S(=O)(=O)c1nnc(NC(=O)c2ccccc2)s1`, the activation was 2.57%.

Regarding `COc1ccc(C(=O)NC(C)c2nccs2)cc1OC1CCN(C(C)C)CC1` (configuration not stated), the activation was 0.03%.

As to `C#CCOCCOCCOCCNc1nc(N2CCN(C(=O)Cn3cc(CCO)nn3)CC2)nc(N2CCN(C(=O)Cn3cc(CCCN=C(N)N)nn3)CC2)n1`, the activation is -2.92%.

`COc1ccc2[nH]cc(CCN3C(=O)c4ccc(C(=O)O)cc4C3=O)c2c1`: the activation is 27% (active).

Take `COC(=O)C1=C(O)/C(=C/c2ccc(OCC(=O)Nc3ccccc3)cc2)N=C1C`: the activation was -2.15%.

Consider `Cc1ccc2nc(N(CCN(C)C)C(=O)C3=COCCO3)sc2c1`, for which the activation was -2.68%.

Take `COc1cccc(CNCc2ccc3c(c2)OCO3)c1`: the activation was 9.7%.

For the compound `CCCN(CC1CC1)C(=S)NC(=O)c1ccccc1Br`, the activation was -3.6%.

Regarding `Cc1noc(C)c1S(=O)(=O)N(CC(=O)NCc1ccc(Cl)cc1)c1ccc2c(c1)OCO2`, the activation is 1.78%.

For the compound `CCOc1ccc2[nH]c(C(=O)N/N=C/c3cccc(OC)c3OC)cc2c1`, the activation was 4.96%.

With `O=C(c1noc2c1CCCC2)N1CCc2ccccc2C1`, the activation is 5.42%.

For the compound `Cc1cc(NC(=O)CSc2nccn2-c2ccc([N+](=O)[O-])cc2)no1`, the activation is -1.99%.

Turning to `CC(C)(C)n1ncc2c(=O)n(Cc3ccc(Cl)cc3)cnc21`, the activation was 3.5%.

In the case of `Cc1oc2c(F)c(F)c(F)c(F)c2c1S(=O)(=O)Nc1cccc(C(F)(F)F)c1`, the activation was 16.5% (active).

With `Cc1cccc(OCC(=O)Nc2ccccc2F)c1`, the activation was 0.76%.

In the case of `CC(=O)c1cccc(OCc2cc(C(=O)NC(C)Cc3cccnc3)no2)c1` (configuration not stated), the activation is 2.99%.

With `Cn1nc(C(C)(C)C)c([N+](=O)[O-])c1C(N)=O`, the activation was -3.65%.

`CCCCOc1ccc(NC(=O)CSCC(=O)OCC)cc1`: the activation was -1.74%.

For the compound `CN(c1ccccc1)S(=O)(=O)c1cc(C(=O)OCC(=O)N2CCN(C(=O)c3ccco3)CC2)ccc1Cl`, the activation was 3.06%.

Regarding `Brc1ccc(-c2nn[nH]n2)cc1`, the activation was 8.54%.

`CC(NC(=O)COc1ccc(-c2ccccc2)cc1)C1CCCO1` (configuration not stated): the activation was 4.73%.

Turning to `CC(=O)c1c(C)[nH]c(C(=O)OCC(=O)Nc2c(C)cccc2C)c1C`, the activation is 17.5% (active).

With `COCCC(=O)N1CCC(Oc2ccc(C(=O)NCc3ccon3)cc2)CC1`, the activation was 1.64%.

Turning to `COc1ccc(N)c(C)c1`, the activation is 0.27%.

In the case of `c1ccc(-n2nc3ccccc3n2)cc1`, the activation is 15.4% (active).

Turning to `CCOC(=O)C1=C(CC)Nc2ccccc2N=C1N`, the activation is 2.67%.

As for `CCn1nc(C(=O)OCC(=O)N2c3ccccc3CC2C)c2ccccc2c1=O` (configuration not stated), the activation was 36.7% (active).

For `C[C@H]1[C@H]2c3nc4ccccc4n3C[C@H]1ON2C1CCCCC1`, the activation was 1.56%.

Turning to `Cc1nc(C(=O)NCc2ccccc2)sc1C1(C)CC(c2cccnc2)=NO1` (configuration not stated), the activation was 6.13%.

As to `CC(NC(=O)c1cc(-c2ccccc2)on1)c1ccccc1` (configuration not stated), the activation is 18.9% (active).

For `O=C(c1cccnc1)N(c1cc2sc(=O)oc2c2ccccc12)S(=O)(=O)c1ccccc1`, the activation is 16.1% (active).

On to `COc1cc(-c2c(-c3ccc4c(c3)OCO4)noc2C)ccc1F`, for which the activation was -0.29%.

Turning to `CCc1cc2c(N3CCN(c4nnc(CC)s4)CC3)ncnc2s1`, the activation is 10.4% (active).

With `CCCOc1ccc(C(=O)C(CCC(CNCC)C(=O)c2ccc(OCCC)cc2)CNCC)cc1` (configuration not stated), the activation was 19.9% (active).

Take `COc1ccccc1CNC(=O)COn1nnc2ccc(S(=O)(=O)N3CCOCC3)cc21`: the activation was -2.13%.

Take `COc1ccc(-c2ocnc2C(=O)Nc2ccc3c(c2)CCC3)cc1`: the activation was 16.5% (active).

`COc1ccc(C(C#N)Nc2ccc(C)cc2)cc1` (configuration not stated): the activation was 2.71%.

Regarding `CC(C=Cc1ccccc1)=NNS(=O)(=O)c1ccc([N+](=O)[O-])cc1`, the activation is 2.51%.

As for `Cc1ccc2nc(-c3ccncc3)cc(C(=O)Nc3ccncc3)c2c1`, the activation was 21% (active).

For `CC(C)OC(=O)c1sc2nc3c(cc2c1N)C(=O)CCC3`, the activation is 5.9%.

In the case of `C/C(=N\NS(=O)(=O)c1cccc([N+](=O)[O-])c1)c1cc2ccccc2o1`, the activation is 11.2% (active).

Consider `CCOC(=O)C(C)n1cnc2c(nnn2-c2ccc(F)cc2)c1=O` (configuration not stated), for which the activation is 0.23%.

Regarding `CCn1nnc(NC(=O)c2cc(Cl)c(OC)c(Cl)c2)n1`, the activation was -6.18%.

Take `CC1Cc2ccccc2N1C(=O)CSc1nnc(-c2ccc(S(=O)(=O)N3CCCC3)cc2)n1C` (configuration not stated): the activation is 2.27%.

Regarding `Cc1ccccc1NC(=O)CSc1ccc2nnc(-c3ccccn3)n2n1`, the activation was -2.77%.

In the case of `CCC(C)[C@@H](C(=O)N1CCNCC1)n1cc(CCCCN)nn1` (some centres not stated), the activation is -1.58%.

Turning to `Cc1cc(C(=O)NNS(=O)(=O)c2ccccc2C(F)(F)F)nn1C(C)(C)C`, the activation was -2.85%.

In the case of `CCN(CC)C(=O)c1nc[nH]c1C(=O)N(C)Cc1ccccc1`, the activation is -1.14%.

As to `CC1C(=O)N(Cc2ccccc2)c2ccccc2N1C(=O)c1ccccc1` (configuration not stated), the activation is 0.41%.

Take `CCc1ccc(C(=O)NC(=S)Nc2ccccc2N2CCOCC2)cc1`: the activation is -3.97%.
